Measured values published in PubChem BioAssay (Tox21).
Results filed as inconclusive are left out. Active and inactive are the calls of the source. Unless noted, calls follow the shape of the dose curve; as a rule, active = well fitted curve in the direction sought with a large enough effect in the repeat runs; inconclusive = weak or mixed curves; inactive = no such curve, though single readings can be large; an effect the other way counts as inactive or inconclusive.

Assays:
[1] = qHTS RealTime-Glo MT Cell Viability Assay in HEK293 cells - 0 hour (AID 1224880); also: top concentration of the series differs between compounds; nearly all actives have a fitted effect of over 45% in size
Summary of the method: (§1)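 Kinetic, non-lysing viability readout. Seed HEK293 (600/well) with reagent, incubate 5 h at 37 C/5% CO2, pin 23 nL compound in DMSO, incubate at 37 C, read luminescence at 0, 8, 16, 24, 32, 40 h.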

[2] = A CellTox Green Cytotoxicity Assay to monitor cytotoxicity in HEK293 cells - 32 hour (AID 1224881); also: nearly all actives have a fitted effect of over 40% in size
Summary of the method: (§2)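 Real-time, in one plate: 600 HEK293 cells/well with dead-cell DNA dye, pinned compound after 5 h, 37 C incubation over 40 h; viable cells give no appreciable fluorescence.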

[3] = A CellTox Green Cytotoxicity Assay to monitor cytotoxicity in HepG2 cells - 0 hour (AID 1224882); also: nearly all actives have a fitted effect of over 35% in size
Summary of the method: (§3)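 Cytotoxicity was tracked as dead-cell DNA fluorescence in HepG2 cells treated with test compounds at 37 C; each time-point value comes from one kinetic series spanning 0, 8, 16, 24, 32 and 40 h.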

[4] = A CellTox Green Cytotoxicity Assay to monitor cytotoxicity in HepG2 cells - 32 hour (AID 1224883); also: nearly all actives have a fitted effect of over 50% in size
Summary of the method: as §3

[5] = A CellTox Green Cytotoxicity Assay to monitor cytotoxicity in HEK293 cells - 8 hour (AID 1224884); also: nearly all actives have a fitted effect of over 35% in size
Summary of the method: as §2

[6] = qHTS RealTime-Glo MT Cell Viability Assay in HepG2 cells - 16 hour (AID 1224885); also: nearly all actives have a fitted effect of over 50% in size
Summary of the method: (§4)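 Cells + NanoLuc/prosubstrate dispensed (600 cells/well) → 5 h at 37 C/5% CO2 → compounds in DMSO transferred → 40 h incubation at 37 C, luminescence read at 0, 8, 16, 24, 32, 40 h.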

[7] = qHTS RealTime-Glo MT Cell Viability Assay in HEK293 cells - 24 hour (AID 1224886); also: top concentration of the series differs between compounds; nearly all actives have a fitted effect of over 50% in size
Summary of the method: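 Tox21 10K qHTS, HEK293, 600 cells/well, RealTime-Glo reagent co-dispensed with cells; 5 h preincubation, compound by pintool, 37 C, luminescence at 0–40 h.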

[8] = qHTS RealTime-Glo MT Cell Viability Assay in HEK293 cells - 8 hour (AID 1224887); also: top concentration of the series differs between compounds; nearly all actives have a fitted effect of over 50% in size
Summary of the method: as §1

[9] = A CellTox Green Cytotoxicity Assay to monitor cytotoxicity in HEK293 cells - 16 hour (AID 1224888); also: nearly all actives have a fitted effect of over 35% in size
Summary of the method: as §2

[10] = qHTS RealTime-Glo MT Cell Viability Assay in HepG2 cells - 0 hour (AID 1224889); also: nearly all actives have a fitted effect of over 50% in size
Summary of the method: as §4

[11] = A CellTox Green Cytotoxicity Assay to monitor cytotoxicity in HepG2 cells - 8 hour (AID 1224890); also: nearly all actives have a fitted effect of over 45% in size
Summary of the method: as §3

[12] = qHTS assay to identify small molecule antagonists of the estrogen receptor alpha (ER-alpha) signaling pathway using the BG1 cell line in the presence of 0.1 nM 17-beta-estradiol - cell viability counter screen (AID 1259241); also: nearly all actives have a fitted effect of over 40% in size
Summary of the method: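 The cell line endogenously expresses full-length ER-alpha and carries four EREs driving luciferase. Cells are cultured 5 days hormone-free, treated 22 hr with compounds and 0.1 nM estradiol, then viability is read by fluorescence.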

[13] = qHTS assay to identify small molecule antagonists of the androgen receptor (AR) signaling pathway using the MDA cell line in the presence of 0.5 nM R1881 - cell viability counter screen (AID 1259242); also: nearly all actives have a fitted effect of over 45% in size
Summary of the method: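 Cells seeded at 3,000/well and allowed 5 hr at 37C, 0% CO2 before compound transfer and R1881 (0.5 nM final) addition; 16 hr later, live-cell protease fluorescence indicated cytotoxicity.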

[14] = target: Estrogen receptor (Homo sapiens) (UniProt P03372); assay: qHTS assay to identify small molecule antagonists of the estrogen receptor alpha (ER-alpha) signaling pathway using the BG1 cell line in the presence of 0.1 nM 17-beta-estradiol (AID 1259244); also: nearly all actives have a fitted effect of over 50% in size
Summary of the method: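 Luciferase signal from VM7Luc4E2 ERE-reporter cells, co-dosed with test compound and 0.1 nM final 17beta-estradiol for 22 h, read with ONE-Glo.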

[15] = qHTS assay to identify small molecule HDAC inhibitors (AID 1259364);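 also: wild-type HCT-116 cells with endogenous class I/II HDAC activity; top concentration of the series differs between compounds; nearly all actives have a fitted effect of over 45% in size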
Summary of the method: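 HCT-116 wt cells, 1,500/well, overnight attach. Compounds (DMSO) 2 h, 37 °C. HDAC-Glo I/II, 30 min RT. Luminescence.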

[16] = qHTS assay to identify small molecule HDAC inhibitors - cell viability counter screen (AID 1259365)
Summary of the method: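 Viability readout: CellTiter-Glo luminescence. Wild-type HCT-116 cells, 2hr compound treatment following overnight attachment at 37 C.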

[17] = qHTS assay to identify small molecule agonists of the sonic hedgehog signaling (Shh) pathway - cell viability counter screen (AID 1259366); also: nearly all actives have a fitted effect of over 50% in size
Summary of the method: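 Viability measured fluorometrically (CellTiter-Fluor, 1hr, 37C) in 3T3 Gli1-Luc reporter cells after 23hr compound exposure within a 24hr incubation at 37C/5% CO2.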

[18] = qHTS assay to identify small molecule antagonists of the sonic hedgehog signaling (Shh) pathway - cell viability counter screen (AID 1259367); also: nearly all actives have a fitted effect of over 55% in size
Summary of the method: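 Tox21 library chemicals were tested on a Gli1-Luc NIH/3T3 clone (2,000 cells/well) stimulated by conditioned medium; viability was quantified as fluorescence from CellTiter-Fluor reagent added at 23 hr.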

[19] = qHTS assay to identify small molecule phospholipidosis (PLD) inducers (AID 1259344; active = well fitted curve in the direction sought with a large enough effect; an effect the other way counts as inactive or inconclusive)
Summary of the method: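 Image-based: LipidTOX Red pit count/intensity per well and per cell; HepG2, 24 h compound at 37 C, PFA fixation, Hoechst counterstain.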

[20] = target: Androgen receptor (Homo sapiens) (UniProt P10275); assay: qHTS assay to identify small molecule antagonists of the androgen receptor (AR) signaling pathway using the MDA cell line in the presence of 0.5 nM R1881 (AID 1259243); also: nearly all actives have a fitted effect of over 50% in size
Summary of the method: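 Luminescence from an AR/GR-responsive MMTV-luciferase construct in MDA-kb2 breast carcinoma cells, read 30 min after ONE-Glo, following 16 hr co-treatment with compounds and 0.5 nM R1881.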
% is scaled to controls: 0 for no effect and ±100 for the full control effect.

Estrogen receptor (Homo sapiens), sequence (P03372 whole entry, looked up): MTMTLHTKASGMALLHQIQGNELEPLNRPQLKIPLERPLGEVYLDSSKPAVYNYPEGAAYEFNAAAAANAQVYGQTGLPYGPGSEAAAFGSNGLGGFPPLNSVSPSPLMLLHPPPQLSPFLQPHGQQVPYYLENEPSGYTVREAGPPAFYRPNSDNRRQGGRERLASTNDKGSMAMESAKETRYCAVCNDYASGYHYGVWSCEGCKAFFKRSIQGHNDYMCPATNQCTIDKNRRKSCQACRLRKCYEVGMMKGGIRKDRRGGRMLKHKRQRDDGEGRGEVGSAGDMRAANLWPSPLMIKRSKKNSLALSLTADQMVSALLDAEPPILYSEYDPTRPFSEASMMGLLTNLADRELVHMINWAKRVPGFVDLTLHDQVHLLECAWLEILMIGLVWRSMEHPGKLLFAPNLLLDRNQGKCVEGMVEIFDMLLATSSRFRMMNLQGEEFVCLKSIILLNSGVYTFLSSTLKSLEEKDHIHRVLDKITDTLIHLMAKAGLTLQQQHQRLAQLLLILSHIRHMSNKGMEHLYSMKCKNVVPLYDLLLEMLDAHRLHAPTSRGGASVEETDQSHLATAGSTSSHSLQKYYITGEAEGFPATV
Androgen receptor (Homo sapiens), sequence (P10275 whole entry, looked up): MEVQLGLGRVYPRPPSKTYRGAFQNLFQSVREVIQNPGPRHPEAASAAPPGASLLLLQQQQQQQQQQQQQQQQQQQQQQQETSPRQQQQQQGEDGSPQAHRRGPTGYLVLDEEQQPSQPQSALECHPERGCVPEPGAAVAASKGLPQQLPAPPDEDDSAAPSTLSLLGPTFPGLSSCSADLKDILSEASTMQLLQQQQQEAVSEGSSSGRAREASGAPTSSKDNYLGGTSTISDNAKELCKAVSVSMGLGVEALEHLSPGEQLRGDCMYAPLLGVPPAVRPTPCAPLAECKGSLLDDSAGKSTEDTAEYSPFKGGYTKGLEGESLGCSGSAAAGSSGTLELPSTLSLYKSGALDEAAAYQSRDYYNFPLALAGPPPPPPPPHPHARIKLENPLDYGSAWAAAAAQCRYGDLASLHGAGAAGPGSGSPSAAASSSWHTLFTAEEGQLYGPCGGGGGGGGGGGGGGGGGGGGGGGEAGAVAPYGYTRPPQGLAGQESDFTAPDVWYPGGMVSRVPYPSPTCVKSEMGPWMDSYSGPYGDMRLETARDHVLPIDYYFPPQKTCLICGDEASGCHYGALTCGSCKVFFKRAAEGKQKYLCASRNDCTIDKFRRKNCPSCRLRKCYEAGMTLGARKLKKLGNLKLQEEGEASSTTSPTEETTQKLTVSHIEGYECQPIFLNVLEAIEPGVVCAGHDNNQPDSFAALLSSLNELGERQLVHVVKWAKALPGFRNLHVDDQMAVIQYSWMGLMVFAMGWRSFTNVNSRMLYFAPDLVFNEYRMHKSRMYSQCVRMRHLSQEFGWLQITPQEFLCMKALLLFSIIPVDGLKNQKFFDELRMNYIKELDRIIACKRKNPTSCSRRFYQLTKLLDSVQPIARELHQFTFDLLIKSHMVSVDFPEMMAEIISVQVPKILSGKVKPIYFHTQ

CCCCCCCCC(=O)Cl
inactive: Potency [1] | Potency [2] | outcome [3] | Potency [4] | Potency [5] | outcome [6] | Potency [7] | Potency [8] | outcome [9] | Potency [10] | outcome [11] | Potency [12] | outcome [13] | Potency [14] | Potency [15] | outcome [16] | Potency [17] | Potency [18]

COc1ccc(-c2cc(=O)c3c(O)cc(O[C@@H]4O[C@H](CO[C@@H]5O[C@@H](C)[C@H](O)[C@@H](O)[C@H]5O)[C@@H](O)[C@H](O)[C@H]4O)cc3o2)cc1O
inactive: Potency [1] | Potency [2] | outcome [3] | Potency [4] | Potency [5] | outcome [6] | Potency [7] | Potency [8] | outcome [9] | Potency [10] | outcome [11] | Potency [12] | outcome [13] | Potency [14] | outcome [19] | Potency [15] | outcome [16] | Potency [17] | Potency [18]

Cc1[nH]cnc1-c1ccc(Cl)cc1
inactive: Potency [1] | Potency [2] | outcome [3] | Potency [4] | Potency [5] | outcome [6] | Potency [7] | Potency [8] | outcome [9] | Potency [10] | outcome [11] | Potency [12] | outcome [13] | Potency [14] | Potency [15] | outcome [16] | Potency [17] | Potency [18]

Oc1cn2c(n1)Nc1ccc(Cl)c(Cl)c1C2
inactive: activity change, negative = cytotoxicity [1] -2.73% [at 15.8 µM] | cytotoxicity increase [2] -4.2% [at 15.8 µM] | cytotoxicity [3] 3.67% [at 15.8 µM] | cytotoxicity increase [4] -1.99% [at 15.8 µM] | cytotoxicity increase [5] 1.16% [at 15.8 µM] | activity change, negative = cytotoxic [6] 1.52% [at 15.8 µM] | activity change, negative = cytotoxicity [7] 2% [at 15.8 µM] | activity change, negative = cytotoxicity [8] 1.19% [at 15.8 µM] | activity change [9] -3.07% [at 15.8 µM] | activity change, negative = cytotoxicity [10] -2.51% [at 15.8 µM] | cytotoxicity increase [11] -5.9% [at 15.8 µM] | activity change, negative = cytotoxicity [12] 0.999% [at 19 µM] | viability change, negative = cytotoxic [13] 1.91% [at 19 µM] | activity, negative = inhibition [20] 16.6% [at 19 µM] | activity change, negative = inhibition [14] -26.8% [at 19 µM] | outcome [19] | activity change, negative = inhibition [15] -1.7% [at 19 µM] | activity change, negative = cytotoxicity [16] 1.3% [at 19 µM] | viability change, negative = cytotoxic [17] 3.75% [at 19 µM] | viability change, negative = cytotoxic [18] -4.16% [at 19 µM]

Cc1cccc(C)c1NC(=O)c1ccccc1C(=O)O
inactive: Potency [1] | Potency [2] | outcome [3] | Potency [4] | Potency [5] | outcome [6] | Potency [7] | Potency [8] | outcome [9] | Potency [10] | outcome [11] | Potency [12] | outcome [13] | Potency [20] | Potency [14] | outcome [19] | Potency [15] | outcome [16] | Potency [17] | Potency [18]

CC(C)c1ccc2cc(C(C)C)ccc2c1
inactive: Potency [1] | Potency [2] | outcome [3] | Potency [4] | Potency [5] | outcome [6] | Potency [7] | Potency [8] | outcome [9] | Potency [10] | outcome [11] | Potency [12] | outcome [13] | Potency [20] | Potency [14] | Potency [15] | outcome [16] | Potency [17] | Potency [18]

O=C(CCNNC(=O)c1ccncc1)NCc1ccccc1
inactive: Potency [1] | Potency [2] | outcome [3] | Potency [4] | Potency [5] | outcome [6] | Potency [7] | Potency [8] | outcome [9] | Potency [10] | outcome [11] | Potency [12] | outcome [13] | Potency [14] | outcome [19] | Potency [15] | Potency [17] | Potency [18]
